Data on 45 compounds can be found in article PMC4336329 (PLoS ONE, 2015).

Hit rate of the full screen: of about 310,000 compounds, about 14,000 (4.5%) showed an effect of 50% or more. The effect is printed as a negative number. This excerpt belongs to a sample that is enriched for strong results.
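Note: peak tail current of the secondary pulse compared with the same well before compound.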

The target in this experiment is human ether-à-go-go-related gene (hERG) potassium channel (human, UniProt Q12809). Put plainly: primary screen, population patch clamp on CHO cells stably expressing hERG; higher = less effect of the substance.
Chain of human ether-à-go-go-related gene (hERG) potassium channel (Q12809 whole entry, looked up): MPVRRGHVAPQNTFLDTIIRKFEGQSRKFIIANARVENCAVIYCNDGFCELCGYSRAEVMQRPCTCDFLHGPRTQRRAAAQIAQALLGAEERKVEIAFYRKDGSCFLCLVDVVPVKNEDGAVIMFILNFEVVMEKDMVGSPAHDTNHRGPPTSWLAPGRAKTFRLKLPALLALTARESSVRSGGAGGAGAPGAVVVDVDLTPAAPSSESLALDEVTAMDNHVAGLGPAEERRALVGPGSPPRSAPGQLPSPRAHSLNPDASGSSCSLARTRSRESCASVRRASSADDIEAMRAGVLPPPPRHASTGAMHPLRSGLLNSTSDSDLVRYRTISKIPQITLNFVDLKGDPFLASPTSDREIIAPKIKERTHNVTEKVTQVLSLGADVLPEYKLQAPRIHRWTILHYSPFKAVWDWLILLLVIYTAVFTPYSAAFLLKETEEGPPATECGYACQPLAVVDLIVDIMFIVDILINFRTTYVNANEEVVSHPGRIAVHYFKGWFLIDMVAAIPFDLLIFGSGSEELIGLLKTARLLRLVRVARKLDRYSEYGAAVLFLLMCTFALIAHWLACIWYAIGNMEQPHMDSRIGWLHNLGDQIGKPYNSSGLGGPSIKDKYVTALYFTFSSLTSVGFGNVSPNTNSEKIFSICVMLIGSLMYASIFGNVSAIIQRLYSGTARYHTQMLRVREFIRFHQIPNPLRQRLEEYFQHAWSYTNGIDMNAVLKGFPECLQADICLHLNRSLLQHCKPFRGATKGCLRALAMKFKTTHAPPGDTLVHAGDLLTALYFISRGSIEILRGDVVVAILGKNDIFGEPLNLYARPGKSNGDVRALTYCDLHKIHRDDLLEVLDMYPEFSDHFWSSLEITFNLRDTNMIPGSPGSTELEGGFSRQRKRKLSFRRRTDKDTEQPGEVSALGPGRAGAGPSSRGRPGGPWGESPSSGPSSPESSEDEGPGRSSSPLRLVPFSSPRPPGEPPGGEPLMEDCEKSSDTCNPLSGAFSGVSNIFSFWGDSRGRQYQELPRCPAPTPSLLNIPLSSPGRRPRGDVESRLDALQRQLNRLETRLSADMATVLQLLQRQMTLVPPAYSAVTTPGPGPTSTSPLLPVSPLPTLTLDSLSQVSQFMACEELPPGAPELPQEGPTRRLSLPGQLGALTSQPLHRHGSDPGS
Turning to `CS(=O)(=O)c1nc(S(=O)(=O)c2ccc(Cl)cc2)c(N2CCC(C(N)=O)CC2)s1`, the “hERG current change (%, negative = inhibition) at 10uM” value is reported as -61.8%.
The same measure for `CCCCOc1ccc(/C=C/C(=O)OCC(=O)N2CC(=O)Nc3ccccc32)cc1OCC`: 21.2%; for `COc1ccc(CCN(C)C(=O)C2CC(=O)N(Cc3ccc(C)cc3)C2)cc1OC` (stereo not drawn): 0.405%.
The same measure for `COc1ccc(CNC(=O)c2ccc(N3CCC4(CC3)CC(c3ccc(Cl)cc3)=NO4)c([N+](=O)[O-])c2)cc1`: 9.12%; for `Cc1cc(/C=C2\Cc3ccccc3C2=O)c(C)n1-c1ccccc1`: 1.62%; for `CCOC(=O)C1CCN(c2ccc([N+](=O)[O-])c(C(C)=O)c2)CC1`: -11.8%.
Consider `Cl.OCCN1C2=NCCCN2c2ccccc21`, for which the “hERG current change (%, negative = inhibition) at 10uM” value is listed as 5.78%.
The result for `COC(=O)[C@@]1(Cc2ccc(F)cc2)[C@H]2c3cc(C(=O)N4CCCC4)n(CCc4c[nH]c5ccc(OC)cc45)c3C[C@H]2CN1C(=O)c1ccccc1` reads 3.92%; that for `Cc1ccccc1OCCC(=O)N(CC(C)C)c1c(N)n(Cc2ccccc2)c(=O)[nH]c1=O`, -64.4%.
With `Cn1nc(C(F)(F)F)c(/C=N/OC(=O)c2ccccc2Cl)c1SCc1ccccc1Cl`, the “hERG current change (%, negative = inhibition) at 10uM” value came out at -5.41%.
For the compound `N#Cc1ccc(N2CCCNCC2)nc1`, the “hERG current change (%, negative = inhibition) at 10uM” value is -88.5%.
The same measure for `O=[N+]([O-])c1cccc(S(=O)(=O)Nc2ccc(S(=O)(=O)N3CCCC3)cc2)c1`: 2.95%; for `O=C(Cc1ccc(Cl)cc1)Nc1ccccc1N1CCOCC1`: 5.94%.
Consider `CCN(CC(=O)NCc1ccc(F)cc1)C(=O)/C=C/c1cccs1`, for which the “hERG current change (%, negative = inhibition) at 10uM” value is on record as -40.9%.
The same measure for `CN=C(NC1CCCCC1)c1ccc([N+](=O)[O-])cc1`: 1.68%; for `COc1ccccc1NC(=S)NNC(=O)c1ccccc1`: -1.04%.
The same measure for `C=CCOc1cccc(C2C(C(=O)c3ccc(C)o3)=C(O)C(=O)N2c2nccs2)c1` (stereo not drawn): 7.99%.
The same measure for `Cc1ccc(N2CC(C(=O)NCCS(=O)(=O)N3CCN(c4ccccc4F)CC3)CC2=O)cc1` (stereo not drawn): 13.2%.
`CN1CCC(OC(=O)COc2ccc(C(C)(C)C)cc2)CC1.Cl`: the “hERG current change (%, negative = inhibition) at 10uM” value was -28.7%.
The result for `Cc1ccc(S(=O)(=O)N2CCN(Cc3ccccc3)CC2)cc1` reads -9.58%; that for `CSC1=N/C(=C\c2ccccc2C)C(=O)S1`, 23.9%.
`Cc1csc(NC(=O)CSc2nnc(-c3ccoc3C)n2Cc2ccco2)n1`: the “hERG current change (%, negative = inhibition) at 10uM” value is recorded as -82%.
The same measure for `CC(=O)Nc1ccc(N(C(=O)Cc2c[nH]c3ccccc23)C(C(=O)NC2CCCCC2)c2ccco2)cc1` (stereo not drawn): -13.1%; for `C#CCN1C(=O)C(O)(CC(=O)/C=C/C=C/c2ccccc2)c2ccccc21` (stereo not drawn): 21.6%; for `COc1ccc(CN2CCN(Cc3cc4ccccc4o3)CC2CCO)cc1C` (stereo not drawn): -40.4%.
The result for `COCc1ccc(C(=O)N(C)CC2CCCN(CCc3ccc(OC)cc3)C2)o1` (stereo not drawn) reads -69.5%.
In the case of `Cc1c(C(=O)c2ccccc2C(=O)O)sc2ccccc12`, the “hERG current change (%, negative = inhibition) at 10uM” value was 15%.
The same measure for `Cc1c(C(=O)NCc2ccccc2CN2CCCC2)oc2c(F)cccc12`: -70.5%; for `Cc1ccc(C)c(C2=CSC3=NS(=O)(=O)CCN23)c1`: 12.3%; for `CC(C)Oc1cccc(C(=O)C2CCCN(Cc3cccn3-c3ccccn3)C2)c1` (stereo not drawn): -78.8%.
The same measure for `N#Cc1c(N(CCO)CCO)nc(N)c2c(N)nc3c(c12)CC(=O)N3CC1CCCO1` (stereo not drawn): 10%; for `CCCC(c1c(C)n(C)n(-c2ccccc2)c1=O)c1c(C)n(C)n(-c2ccccc2)c1=O`: 0.692%; for `CCCCNC(=O)c1cc2c(=O)n3cccc(C)c3nc2s1`: 7.96%.
The same measure for `COc1cc(NS(=O)(=O)c2ccc(NC(=O)C34CC5CC(CC(C5)C3)C4)cc2)ncn1`: -4.59%; for `COc1ccc(-c2ccc(CNCc3ccccn3)o2)cc1Cl.Cl`: -7.77%; for `O=C(NC1CCCC1)C(c1ccncc1)N(C(=O)c1csnn1)c1ccccc1` (stereo not drawn): 15.1%.
`CCOc1cc2[nH]c(=O)n(CCCN3CCCC3=O)c(=O)c2cc1OCC`: the “hERG current change (%, negative = inhibition) at 10uM” value was found to be -6.1%.
Regarding `CCCN(CCC)CCN1C(=O)C2C(C(=O)Nc3cccc(SC)c3)C3C=CC2(O3)C1C(=O)NC1CCCCC1` (stereo not drawn), the “hERG current change (%, negative = inhibition) at 10uM” value was -68.2%.
With `CN(C)CC(O)COC(c1ccc(Cl)cc1)c1ccc(Cl)cc1` (stereo not drawn), the “hERG current change (%, negative = inhibition) at 10uM” value is given as -75.8%.
As to `Cc1ccccc1OCCn1cnc2cc([N+](=O)[O-])ccc2c1=O`, the “hERG current change (%, negative = inhibition) at 10uM” value was -7.38%.
The same measure for `CCOC(=O)c1c(C)oc2ccc(O)c(CN3CCCCC3)c12`: -37.4%; for `CN1CCN(c2oc(Cc3cccc4ccccc34)nc2C#N)CC1`: -9.75%.
The same measure for `CC(C)(C)c1ccc(C(=O)/C=C2\NC(=O)CS2)cc1`: -9.16%.
The result for `O=C(C1CCCCC1)N1CCN(c2ccnc3cc(Cl)ccc23)CC1` reads -66.1%; that for `Cc1cccc(CN2CCN(Cc3ccc4nonc4c3)CC2CCO)n1` (stereo not drawn), -35.6%.
